PubChem BioAssay (EPA / NIEHS)
Records with an inconclusive call do not appear. Active and inactive are the calls of the source. The calls were made as follows, unless noted: active = hit-call score of the fitted dose curve at least 0.9, where 1 is the maximum; inactive = score below 0.9.

What was measured:
[1] = biological target: Paired box protein Pax-6 (Homo sapiens) (UniProt P26367); experiment: ATG_Pax6_CIS: Attagene CIS-FACTORIAL HepG2 Assay for human Paired Box 6 (PAX6) (AID 2282956); conditions: HepG2 CIS-FACTORIAL PAX6 reporter transcription, RNA readout; actives raise or lower the signal
Paired box protein Pax-6 (Homo sapiens), sequence (P26367 whole entry, looked up): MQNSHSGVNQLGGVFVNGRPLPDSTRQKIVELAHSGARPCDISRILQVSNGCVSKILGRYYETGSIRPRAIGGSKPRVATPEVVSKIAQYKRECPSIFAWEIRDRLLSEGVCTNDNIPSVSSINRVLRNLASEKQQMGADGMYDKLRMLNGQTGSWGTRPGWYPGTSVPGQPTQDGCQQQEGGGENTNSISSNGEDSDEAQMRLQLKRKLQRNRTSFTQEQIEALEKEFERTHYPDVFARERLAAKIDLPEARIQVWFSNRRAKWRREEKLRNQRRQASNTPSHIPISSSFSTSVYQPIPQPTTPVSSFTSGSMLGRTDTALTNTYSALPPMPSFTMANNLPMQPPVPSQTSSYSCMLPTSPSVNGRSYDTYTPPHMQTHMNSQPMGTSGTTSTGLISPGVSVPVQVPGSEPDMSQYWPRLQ
Procedure, shortened: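 Readout: reporter transcript fluorescence after RT-PCR and capillary electrophoresis. Cells: HepG2, transiently transfected with cis-regulated MRTUs. Exposure 24 h. Gain or loss of signal fitted bidirectionally relative to DMSO.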

[2] = ATG_PXRE_CIS: Attagene CIS-FACTORIAL HepG2 Assay for human Pregnane X Receptor Element (PXRE) (AID 2282957); conditions: HepG2 Attagene CIS-FACTORIAL PXRE reporter, mRNA; actives raise or lower the signal
Procedure, shortened: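 Reporter transcripts under endogenous PXR-responsive cis-regulation quantified from total RNA of transfected HepG2 cells 24 h post-dosing, via RT-PCR with fluorescent primer extension and capillary electrophoresis. Gain or loss of signal fitted against DMSO baseline.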

[3] = ATG_PPRE_CIS: Attagene CIS-FACTORIAL HepG2 Assay for human Peroxisome Proliferator-activated Response Element (PPRE) (AID 2282958); conditions: HepG2 PPRE cis-element reporter, Attagene transcription factor profiling; actives raise or lower the signal
Procedure, shortened: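 PPRE activity in HepG2: transient cis-reporter transfection, 24 h compound incubation, reporter mRNA by RT-PCR and CE fluorescence; gain/loss fitted against DMSO.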

[4] = ATG_RORE_CIS: Attagene CIS-FACTORIAL HepG2 Assay for human RAR-related Orphan Receptor Element (RORE) (AID 2282959); conditions: HepG2 Attagene cis-factorial RORE reporter, mRNA; actives raise or lower the signal
Procedure, shortened: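 A 24-hour exposure of transfected HepG2 hepatoma cells precedes RNA isolation and reporter RT-PCR. Labeled products are digested with HpaI and resolved by capillary electrophoresis, with gain or loss of signal scored relative to DMSO.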

[5] = ATG_Sox_CIS: Attagene CIS-FACTORIAL HepG2 Assay for human SRY-box transcription factor (SOX) (AID 2282960); conditions: HepG2 Attagene cis-factorial SOX reporter, mRNA; actives raise or lower the signal
Procedure, shortened: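 HepG2, cis reporter units, 24 h exposure. Reporter mRNA: RT-PCR → FAM labelling → HpaI → CE fluorescence. Bidirectional fit vs DMSO.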

[6] = ATG_SREBP_CIS: Attagene CIS-FACTORIAL HepG2 Assay for human Sterol Regulatory Element Binding (SREBP) (AID 2282962); conditions: HepG2 Attagene cis-factorial SREBP reporter, mRNA; actives raise or lower the signal
Procedure, shortened: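 Readout: fluorescent reporter-transcript peaks resolved by capillary electrophoresis after RT-PCR. Cells were human HepG2 carrying transfected cis-promoter reporter constructs, dosed for 24 h. Gain or loss of signal was fitted against DMSO controls.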

[7] = ATG_TA_CIS: Attagene CIS-FACTORIAL HepG2 Assay for human TA Basal Promoter (AID 2282964); conditions: HepG2 Attagene CIS-factorial TA basal promoter reporter; actives raise or lower the signal
Procedure, shortened: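 Steps: transfect HepG2 with MRTUs; dose 24 h; isolate RNA, DNase-treat, reverse-transcribe; PCR and FAM-label reporter cDNA; digest with HpaI 2h at 37 C; run capillary electrophoresis. Activity fitted both directions against DMSO.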

[8] = ATG_TCF_b_cat_CIS: Attagene CIS-FACTORIAL HepG2 Assay for human T-Cell-Factor with beta-catenin (TCF/b-cat) (AID 2282965); conditions: HepG2 TCF/beta-catenin cis-reporter transcription, actives raise or lower the signal
Procedure, shortened: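 Cells of the HepG2 line carry transiently transfected reporter units whose promoters respond to endogenous factors. Twenty-four hours post-dosing, reporter mRNA induction is measured by fluorescent RT-PCR and capillary electrophoresis, with DMSO as baseline.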

[9] = ATG_TAL_CIS: Attagene CIS-FACTORIAL HepG2 Assay for human TAL Basal Promoter (AID 2282966); conditions: HepG2 Attagene cis-factorial TAL promoter reporter; actives raise or lower the signal;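 also: background control endpoint measuring basal TAL promoter reporter mRNA not a specific factor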
Procedure, shortened: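 Background-control endpoint: basal TAL promoter reporter transcripts in transiently transfected HepG2, measured 24 h after dosing. Read-out by RT-PCR with fluorescent primer extension and capillary electrophoresis; gain or loss of signal fitted relative to DMSO.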

[10] = ATG_TGFb_CIS: Attagene CIS-FACTORIAL HepG2 Assay for human Transforming Growth Factor (TGF) (AID 2282967); conditions: HepG2 Attagene CIS TGFb reporter, mRNA transcription; actives raise or lower the signal
Procedure, shortened: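 Cells were dosed for 24 hours, after which total RNA was reverse-transcribed and reporter sequences amplified, labeled and sized by capillary electrophoresis. Activity was fitted in both directions against DMSO.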

[11] = ATG_VDRE_CIS: Attagene CIS-FACTORIAL HepG2 Assay for human Vitamin D Receptor Element (VDRE) (AID 2282968); conditions: HepG2 VDRE cis-reporter transcription, actives raise or lower the signal
Procedure, shortened: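 Compounds were applied for 24 h to HepG2 cells transfected with promoter-regulated reporter units. Total RNA was reverse-transcribed, and reporter amplicons were fluorescently labelled and sized by capillary electrophoresis.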

[12] = biological target: Nuclear receptor subfamily 1 group I member 3 (Homo sapiens) (UniProt Q14994); experiment: ATG_CAR_TRANS: Attagene TRANS-FACTORIAL HepG2 Assay for human Constitutive Androstane Receptor (CAR) (AID 2282969; active = hit-call score of the fitted dose curve at least 0.9, where 1 is the maximum;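 also: activators raise reporter mRNA above DMSO so AC50 marks induction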); conditions: HepG2 Attagene TRANS-FACTORIAL CAR reporter
Nuclear receptor subfamily 1 group I member 3 (Homo sapiens), sequence (Q14994 whole entry, looked up, the tested form may be a part): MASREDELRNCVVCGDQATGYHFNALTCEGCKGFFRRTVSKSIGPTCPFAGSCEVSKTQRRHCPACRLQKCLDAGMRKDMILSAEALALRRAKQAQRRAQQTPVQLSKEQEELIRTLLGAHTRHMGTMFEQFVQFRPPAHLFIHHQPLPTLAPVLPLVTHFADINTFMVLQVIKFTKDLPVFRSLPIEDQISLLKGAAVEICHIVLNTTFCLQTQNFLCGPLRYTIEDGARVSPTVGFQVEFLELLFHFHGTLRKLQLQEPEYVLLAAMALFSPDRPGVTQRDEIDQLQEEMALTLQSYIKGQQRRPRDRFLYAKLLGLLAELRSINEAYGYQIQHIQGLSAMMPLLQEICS
Procedure, shortened: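 Transiently transfected HepG2, multiplex TRANS reporters (CAR-Gal4 chimera driving GAL4-UAS reporter). 24 h dosing. Readout: reporter transcript by RT-PCR + capillary electrophoresis, fluorescence intensity; positive direction vs DMSO.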

[13] = biological target: Estrogen receptor (Homo sapiens) (UniProt P03372); experiment: ATG_ERa_TRANS: Attagene TRANS-FACTORIAL HepG2 Assay for human Estrogen Receptor alpha (ERa) (AID 2282970; active = hit-call score of the fitted dose curve at least 0.9, where 1 is the maximum); conditions: HepG2 Attagene TRANS ERa GAL4 reporter, mRNA
Estrogen receptor (Homo sapiens), sequence (P03372 whole entry, looked up, the tested form may be a part): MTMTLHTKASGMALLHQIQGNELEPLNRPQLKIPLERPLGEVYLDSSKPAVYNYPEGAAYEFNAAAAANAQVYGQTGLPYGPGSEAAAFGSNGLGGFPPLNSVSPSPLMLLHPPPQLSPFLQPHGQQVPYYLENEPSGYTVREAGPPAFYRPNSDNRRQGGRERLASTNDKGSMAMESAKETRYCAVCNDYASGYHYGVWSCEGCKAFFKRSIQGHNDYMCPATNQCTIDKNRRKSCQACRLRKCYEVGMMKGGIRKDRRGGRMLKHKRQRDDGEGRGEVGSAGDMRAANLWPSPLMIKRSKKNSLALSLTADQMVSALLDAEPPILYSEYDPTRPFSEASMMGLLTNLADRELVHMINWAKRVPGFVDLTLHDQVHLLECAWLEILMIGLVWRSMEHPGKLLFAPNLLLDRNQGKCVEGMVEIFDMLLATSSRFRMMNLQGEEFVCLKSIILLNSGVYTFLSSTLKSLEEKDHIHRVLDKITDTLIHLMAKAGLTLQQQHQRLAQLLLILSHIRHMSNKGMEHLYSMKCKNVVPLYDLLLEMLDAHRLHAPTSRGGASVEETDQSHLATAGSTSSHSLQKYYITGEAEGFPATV
Procedure, shortened: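 Reporter transcripts were measured 24 h after dosing by RT-PCR with fluorescent primer extension and capillary electrophoresis. The system is transiently transfected HepG2 expressing exogenous NR-Gal4 chimeras driving GAL4-UAS reporters; DMSO is the baseline.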

[14] = biological target: X-box-binding protein 1 (Homo sapiens) (UniProt P17861); experiment: ATG_Xbp1_CIS: Attagene CIS-FACTORIAL HepG2 Assay for human X-box Binding Protein 1 (XBP1) (AID 2282972); conditions: HepG2 XBP1 cis-element reporter, Attagene multiplex; actives raise or lower the signal
X-box-binding protein 1 (Homo sapiens), sequence (P17861 whole entry, looked up, the tested form may be a part): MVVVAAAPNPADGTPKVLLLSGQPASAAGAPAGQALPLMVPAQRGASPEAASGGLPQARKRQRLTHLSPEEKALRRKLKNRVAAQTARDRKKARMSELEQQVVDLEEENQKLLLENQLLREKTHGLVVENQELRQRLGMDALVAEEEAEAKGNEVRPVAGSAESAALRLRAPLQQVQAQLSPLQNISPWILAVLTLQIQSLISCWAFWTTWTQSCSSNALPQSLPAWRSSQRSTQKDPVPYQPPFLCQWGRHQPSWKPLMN
Procedure, shortened: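 Read-out: fluorescent reporter mRNA fragments resolved by capillary electrophoresis after RT-PCR. Human HepG2 liver cells carried transfected cis-promoter reporter units and were exposed to chemicals for 24 hours. Gain or loss of signal fitted relative to DMSO baseline.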

[15] = ATG_M_19_TRANS: Attagene TRANS-FACTORIAL HepG2 Assay for M19 Transcription Factor (Internal Marker) (AID 2282974; active = hit-call score of the fitted dose curve at least 0.9, where 1 is the maximum); conditions: HepG2 Attagene TRANS-FACTORIAL M19 internal marker reporter
Procedure, shortened: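 Transfected HepG2 (GAL4-UAS MRTUs), 24 h compound, TriZol RNA, DNase-treated RT, reporter PCR, FAM label, HpaI digest, CE fluorescence; gain vs DMSO.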

[16] = biological target: Transcription factor Sp1 (Homo sapiens) (UniProt P08047); experiment: ATG_Sp1_CIS: Attagene CIS-FACTORIAL HepG2 Assay for human Specificity Protein 1 (Sp1) (AID 2282961); conditions: HepG2 Sp1 cis-reporter transcription, actives raise or lower the signal
Transcription factor Sp1 (Homo sapiens), sequence (P08047 whole entry, looked up, the tested form may be a part): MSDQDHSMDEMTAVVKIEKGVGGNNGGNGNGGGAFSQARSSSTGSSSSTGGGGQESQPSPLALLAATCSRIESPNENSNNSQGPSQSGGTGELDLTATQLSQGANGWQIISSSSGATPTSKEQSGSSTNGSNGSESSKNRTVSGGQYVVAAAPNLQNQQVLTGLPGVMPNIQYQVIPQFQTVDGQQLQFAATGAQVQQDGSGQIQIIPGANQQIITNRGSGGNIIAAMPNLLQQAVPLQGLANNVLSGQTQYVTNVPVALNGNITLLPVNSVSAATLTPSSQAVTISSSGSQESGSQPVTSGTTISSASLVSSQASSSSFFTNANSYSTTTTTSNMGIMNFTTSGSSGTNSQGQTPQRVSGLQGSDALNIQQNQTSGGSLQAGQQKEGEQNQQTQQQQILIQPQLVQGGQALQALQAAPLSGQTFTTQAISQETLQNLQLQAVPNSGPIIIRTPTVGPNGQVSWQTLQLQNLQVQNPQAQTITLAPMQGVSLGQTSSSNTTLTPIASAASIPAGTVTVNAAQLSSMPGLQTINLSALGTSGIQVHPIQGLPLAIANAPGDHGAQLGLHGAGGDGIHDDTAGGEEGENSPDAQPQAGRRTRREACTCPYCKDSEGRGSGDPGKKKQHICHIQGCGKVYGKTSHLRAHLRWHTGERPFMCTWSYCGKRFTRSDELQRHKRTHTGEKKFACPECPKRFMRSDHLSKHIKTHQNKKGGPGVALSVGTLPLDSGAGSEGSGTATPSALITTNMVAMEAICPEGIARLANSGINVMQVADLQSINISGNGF
Procedure, shortened: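 Liver-derived HepG2 cells, cis-element reporter library, 24 h treatment; RNA isolated, cDNA amplified with reporter-specific primers, FAM-labeled fragments sized on capillary analyzer. DMSO baseline, bidirectional curve fit.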

[17] = biological target: Signal transducer and activator of transcription 3 (Homo sapiens) (UniProt P40763); experiment: ATG_STAT3_CIS: Attagene CIS-FACTORIAL HepG2 Assay for human Signal Transducer and Activator of Transcription 3 (STAT3) (AID 2282963); conditions: HepG2, Attagene cis-factorial STAT3 reporter transcription; actives raise or lower the signal
Signal transducer and activator of transcription 3 (Homo sapiens), sequence (P40763 whole entry, looked up, the tested form may be a part): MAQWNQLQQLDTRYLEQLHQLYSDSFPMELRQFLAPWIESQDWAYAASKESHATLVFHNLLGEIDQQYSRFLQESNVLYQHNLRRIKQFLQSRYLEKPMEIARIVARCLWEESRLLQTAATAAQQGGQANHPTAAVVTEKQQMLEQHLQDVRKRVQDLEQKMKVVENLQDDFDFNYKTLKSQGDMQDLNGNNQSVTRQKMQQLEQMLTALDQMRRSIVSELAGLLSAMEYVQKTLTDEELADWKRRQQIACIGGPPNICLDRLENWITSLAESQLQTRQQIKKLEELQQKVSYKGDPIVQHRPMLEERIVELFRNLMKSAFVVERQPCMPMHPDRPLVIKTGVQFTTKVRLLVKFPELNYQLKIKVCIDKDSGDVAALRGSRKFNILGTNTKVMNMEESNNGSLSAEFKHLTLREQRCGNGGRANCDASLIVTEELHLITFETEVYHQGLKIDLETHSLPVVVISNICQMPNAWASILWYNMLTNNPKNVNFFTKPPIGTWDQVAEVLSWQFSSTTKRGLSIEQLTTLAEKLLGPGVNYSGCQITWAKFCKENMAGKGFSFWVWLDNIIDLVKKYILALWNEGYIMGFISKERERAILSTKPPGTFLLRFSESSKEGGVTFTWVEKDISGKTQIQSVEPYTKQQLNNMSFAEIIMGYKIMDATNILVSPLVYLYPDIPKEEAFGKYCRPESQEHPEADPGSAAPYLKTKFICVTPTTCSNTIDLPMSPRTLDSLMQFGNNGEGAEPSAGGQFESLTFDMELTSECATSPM
Procedure, shortened: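 Fluorescence intensity of 6-FAM-labelled reporter fragments, separated by capillary electrophoresis after RT-PCR, gave the signal. Cells were HepG2 transfected with cis-element reporter units and treated 24 h; fitting was bidirectional relative to DMSO.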

[18] = ATG_GAL4_TRANS: Attagene TRANS-FACTORIAL HepG2 Assay for GAL4 (Internal Marker) (AID 2282976; active = hit-call score of the fitted dose curve at least 0.9, where 1 is the maximum); conditions: HepG2 Attagene TRANS GAL4 internal marker reporter
Procedure, shortened: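 In transfected human HepG2 liver cells dosed 24 h, GAL4 reporter mRNA serves as a baseline marker. Detection by RT-PCR with fluorescent capillary electrophoresis, activity fitted upward relative to DMSO.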

Measured: AC50

C=CCCCCCCCCC(=O)OCCCC
active: [2] 42.1 µM
not listed: [16] | [17] | [18]
inactive: all other assays above

CC(=O)Nc1ccc2c(c1)Cc1cc(NC(C)=O)ccc1-2
not listed: [4] | [13] | [15] | [18]
inactive: all other assays above

CC(C)(Oc1ccc(C2CC2(Cl)Cl)cc1)C(=O)O (stereo unspecified)
active: [2] 41.1 µM | [3] 48.3 µM
not listed: [4] | [12] | [15]
inactive: all other assays above

CCCCCCCCCCOS(=O)(=O)O
active: [3] 13.4 µM | [4] 55 µM
not listed: [16] | [18]
inactive: all other assays above

COCC(C)N (stereo unspecified)
active: [2] 83.6 µM
not listed: [4] | [12] | [13] | [18]
inactive: all other assays above

O=C(Oc1ccccc1)c1ccc2ccccc2c1O
active: [2] 21.5 µM | [3] 41.6 µM | [17] 26.1 µM | [7] 54.9 µM | [10] 49 µM | [11] 26.4 µM | [14] 38.6 µM
not listed: [4] | [15] | [18]
inactive: all other assays above

CC(C)CC(O)Cc1ccccc1 (stereo unspecified)
active: [2] 71.6 µM
not listed: [4]
inactive: all other assays above

Cn1c(=O)[nH]c2ncn(C)c2c1=O
not listed: [4] | [12] | [15]
inactive: all other assays above
